Compound activity: PubChem BioAssay, National Center for Advancing Translational Sciences (NCATS)
Shiga inhibitor – A qHTS for Small Molecule Inhibitors of Shiga Toxin. Vero cells, Shiga toxin protein synthesis inhibition reporter. inhibition, % at 38.7 µM. actives 9.2% (n = 290,000). AID 2315, 2010; in the data active = inhibition mostly above about 28%, no sharp cut-off; inactive = mostly below about 43%
LmPK inh – qHTS Assay for Inhibitors of Leishmania Mexicana Pyruvate Kinase (LmPK). purified LmPK, Kinase-Glo ATP luminescence, 1 h. Q27686. actives 0.37% (n = 290,000). Potency, µM (titrated, usually from 57.5 µM), usual class: inhibitors
Target sequence (Q27686 whole entry, looked up): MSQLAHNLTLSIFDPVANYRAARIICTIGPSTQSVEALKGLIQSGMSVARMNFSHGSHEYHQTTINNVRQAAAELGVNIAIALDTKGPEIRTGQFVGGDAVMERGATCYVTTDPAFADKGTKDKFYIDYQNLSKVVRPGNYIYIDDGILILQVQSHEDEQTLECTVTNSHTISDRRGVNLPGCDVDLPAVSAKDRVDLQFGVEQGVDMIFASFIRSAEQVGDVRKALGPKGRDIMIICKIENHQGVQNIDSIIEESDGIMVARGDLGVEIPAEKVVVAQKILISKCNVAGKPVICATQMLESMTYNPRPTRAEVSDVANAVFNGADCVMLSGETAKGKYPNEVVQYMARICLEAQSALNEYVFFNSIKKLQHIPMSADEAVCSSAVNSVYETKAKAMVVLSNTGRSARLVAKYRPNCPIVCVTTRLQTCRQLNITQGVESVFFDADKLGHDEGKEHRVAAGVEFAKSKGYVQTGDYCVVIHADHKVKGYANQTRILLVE
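qHTS format; LmPK 0.1 nM; substrates PEP 0.5 mM and ADP 0.1 mM. One-hour room-temperature incubation, then coupled luciferase luminescence; 0.5 nM enzyme wells mark activation.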
Pf growth 48h – Primary qHTS for delayed death inhibitors of the malarial parasite plastid, 48 hour incubation; actives 5.9% (n = 310,000); Potency, µM (top dose mostly 28.7 µM), hits mostly inhibitors; P. falciparum luciferase growth in erythrocytes, 48 h; AID 504832, 2011
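Luminescence readout; reporter = integrated firefly luciferase in P. falciparum. RBC culture at 2% hematocrit, 0.1% parasitemia final, 37 C/5% CO2; decreased signal taken as growth inhibition.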
Pf growth 96h – Primary qHTS for delayed death inhibitors of the malarial parasite plastid, 96 hour incubation | P. falciparum luciferase reporter growth, 96 h | Potency, µM (doses to about 28.7 µM), most hits filed as inhibitors | actives 6.9% (n = 320,000)
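Delayed-death screen, second-generation endpoint: infected erythrocytes, 2% hematocrit, 0.05% parasitemia final; 96 hours at 37 C, 5% CO2; luciferase detection reagent; luminescence decrease equals reduced growth.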
Cycloheximide cs – Cycloheximide Counterscreen for Small Molecule Inhibitors of Shiga Toxin; cell reporter, cycloheximide protein synthesis inhibition counterscreen; actives 12% (n = 300,000); max response, %; in the data active = max response mostly above about 13%, no sharp cut-off; inactive = mostly below about 14%; also: read at 38.3 µM for the half of the compounds with a filed dose
Hits are given with their value; n = inactive; u = inconclusive; x = no result given; ! = repeats disagree; [ ] = remark or other dose. Shown are actives, neighbours in structure and some others; about 22% of the full set was active somewhere. Unless noted, calls follow the shape of the dose curve; as a rule, active = well fitted inhibition curve with a large enough effect; inconclusive = small, poorly fitted or top-dose-only effect, or another doubt; inactive = no such curve, though single readings can be large or run the other way.

SMILES	Shiga inhibitor	LmPK inh	Pf growth 48h	Pf growth 96h	Cycloheximide cs
COc1ccc2nc(SCC(=O)NC3CCCCC3)[nH]c2c1	n	n	n	n	n
Oc1c(C(Nc2cccc(C(F)(F)F)c2)c2ccncc2)ccc2cccnc12 (centres undefined)	n	n	1.85µM	u	n
COc1ccc(/C=C/c2ccncc2)cc1	94.3	n	n	n	40.0
COc1ccc(C(=O)NNC(=O)C(=O)NC2CCCCC2)cc1	n	n	n	u	n
COC(=O)c1ccc2c(=O)n(CCN3CCOCC3)c(SCC(=O)C(C)(C)C)nc2c1	n	n	u	13.1µM	n
O=C(Nc1ccccc1C(F)(F)F)c1cc(-c2ccccc2O)on1	83	n	1µM	0.47µM	37
CCCCOCCOCCOCc1cc2c(cc1CCC)OCO2	x	x	n	n	x
CCCCN(CC)CCCNC(=S)Nc1ccc2nc(N3CCN(CC)CC3)cc(C)c2c1	n	n	2.9µM	n	n
O=C(O)C1=C(C(=O)Nc2cc(C(F)(F)F)ccc2Cl)CCCC1	n	n	n	u	n
C=C1CCC2[C@](C)(CO[C@@H]3O[C@H](CO)[C@@H](O)[C@H](O)[C@H]3O)CCC[C@@]2(C)[C@@H]1CCC1=CCOC1=O (some centres undefined)	x	x	u	n	x
CCc1ccc(NC(=S)NC(=O)c2c(-c3ccccc3Cl)noc2C)cc1	n	n	12µM	7.4µM	n
CCC(C(=O)NC(C)(C)C)N(C(=O)Cn1nnc(-c2ccccc2F)n1)c1cccc2c1CCCC2 (centres undefined)	n	n	u	u	n
CC(C)N(C)Cc1nnnn1CC(=O)N(C)Cc1cccc(Cl)c1	n	n	n	u	n
CCCc1cc(=O)oc2cc(OCC(=O)N3CCN(C(=O)C4COc5ccccc5O4)CC3)ccc12 (centres undefined)	n	n	u	11.7µM	n
Cc1sc(N/N=C/c2cccnc2)nc1-c1ccccc1	48.4	n	9.28µM	u	25.3
CCOC(=O)C1(CC2CC2)CCN(Cc2cc(Cl)c(O)c(OC)c2)CC1	n	n	u	0.37µM	n
CC(=O)c1sc(NC(=O)C2CCN(c3ncnc4sc(C)c(C)c34)CC2)nc1-c1ccccc1	x	x	9.3µM	u	x
O=C([O-])c1ccccc1-[n+]1c(-c2ccccc2)cc(-c2ccccc2)cc1-c1ccccc1	x	x	12µM	4.7µM	x
O=C(COC(=O)CNC(=O)c1ccc2c(c1)OCO2)Nc1ncc(Cl)cc1Cl	n	n	n	n	n
CCc1cccc(CC)c1NC(=O)c1cccc(S(=O)(=O)N2CCN(C)CC2)c1	n	n	n	n	n
CCNC(=O)CSc1nnc(-c2cccc(S(=O)(=O)N3CCOCC3)c2)o1	x	x	u	n	x
Oc1ccccc1-[n+]1c(-c2ccccc2)cc(-c2ccccc2)cc1-c1ccccc1	x	x	1.5µM	1.5µM	x
N/C(=N\OC(=O)CCC1CCCC1)c1ccc([N+](=O)[O-])cc1	n	n	n[5.75 µM]	u	19
CN(CC(=O)Nc1ccccc1Cl)CC(=O)N1CCc2ccccc21	x	x	n	n	x
C[C@@H]1CCN(C(=O)[C@H](CCCNC(=N)N)NS(=O)(=O)c2cccc3c2NC[C@H](C)C3)[C@@H](C(=O)O)C1	x	x	n	n	x
SMILES	Shiga inhibitor	LmPK inh	Pf growth 48h	Pf growth 96h	Cycloheximide cs
C=CC1CN2CCC1CC2C(OC(C)=O)c1ccnc2ccc(OC)cc12 (centres undefined)	n	n	0.37µM	0.29µM	n
CCCCCCCCCCCCCC[C@@H](O)[C@@H](O)[C@H](CO)NC(C)=O	n	x	x	x	n
C=CCN(c1ccccc1)S(=O)(=O)c1cccc(C(=O)Nc2ccc(N3CCOCC3)cc2)c1	x	x	n	u	x
CCOC(=O)c1c(C)c(C(=O)NCc2cccnc2)c(C)n1CC	n	n	n	3.7µM	n
Cc1cc2c(s1)c1cnn(Cc3ccc(F)c(F)c3F)c(=O)c1n2C	n	x	x	x	n
CCOC(=O)C1CCN(c2ncnc3c2oc2ccccc23)CC1	n	n	n	12µM	n
CCCCCCNC(=O)CC(c1ccccc1)c1cc(Br)ccc1O (centres undefined)	n	n	11.7µM	u	n
Fc1ccccc1NC(=S)Nc1cccc2cnccc12	n	n	n	n	n
O=C(Nc1ccccc1)ON=C1CCCC1	n	n	8.3µM	u	23
Cc1cccc(C)c1NC(=S)NC(C)CCc1ccccc1 (centres undefined)	n	n	n	u	n
Cc1cc(Cl)ccc1OCC(=O)NNC(=O)C1CCN(c2ncnc3sc(C)c(C)c23)CC1	x	x	n	n	x
C=C[C@H]1CN2CC[C@H]1C[C@@H]2[C@@H](O)c1ccnc2ccccc12	x	x	0.033µM	0.0041µM	x
O=c1[nH]c(=S)n(C2CC2)c(O)c1C=NCc1ccc(F)cc1	n	n	n	n	n
CCOC(=O)C1(CC2CC2)CCN(Cc2cnc(-c3ccccc3C)nc2)CC1	n	n	13µM	u	n
CC(Sc1nnc(N)s1)C(=O)NC1CCCCC1C (centres undefined)	x	x	u	n	x
Cc1sc2ncnc(N3CCC(C(=O)NNC(=O)COc4ccc(Br)cc4)CC3)c2c1C	x	x	n	u	x
Cc1[nH]n(-c2ccccc2)c(=O)c1N=Nc1ccc(C(=O)O)cc1	n	n	n	n	n
CCCCn1c(N)c(N(CC(C)C)C(=O)CCCSc2nncs2)c(=O)[nH]c1=O	n	n	n	n	n
COc1ccc2cc(CN(Cc3ccco3)C(=S)NCC3CCCO3)c(=O)[nH]c2c1 (centres undefined)	n	n	u	n	n
CCOC(=O)N1CCN(c2c(Nc3ccc4c(c3)OCCO4)c(=O)c2=O)CC1	63.6	n	x	n	52.5
COc1ccc(-c2nnc3sc(-c4ccccn4)nn23)cc1	n	n	n	n	n
Cc1ccc(NC(=O)C2C3C=CC4(CN(Cc5cccnc5)C(=O)C24)O3)cc1F (centres undefined)	n	n	n	u	n
COCCCn1c(SCC(=O)N2CCOCC2)nc2cc(Cl)ccc2c1=O	x	x	10.4µM	n	x
CC(C)CCOc1ccc(C(=O)NCC(c2ccco2)N(C)C)cc1 (centres undefined)	n	n	n	n	n
CCC(C)c1ccccc1OCC(=O)NN1C(=O)c2ccccc2C1=O (centres undefined)	x	n	n	u	n
SMILES	Shiga inhibitor	LmPK inh	Pf growth 48h	Pf growth 96h	Cycloheximide cs
COc1ccc2cc(CCNC(=O)c3ccco3)c(=O)[nH]c2c1	95	n	n	u	58
C/C(=N\OCc1cccc(C(=O)O)c1)c1ccc(Cl)cc1	125	n	1µM	n	78
COCCCNC(=O)COC(=O)c1ccc(-c2nc3ccccc3s2)s1	75.7	n	n	n	47.5
COc1ccc(OCC(=O)N2CCN(C(=O)c3ccc(F)cc3)CC2)cc1	n	n	n	n	n
O=C(CN(C(=O)CCC(=O)Nc1ccccn1)c1ccc2c(c1)OCCO2)NCCc1ccccc1	n	n	n	n	12
Cn1c(NN)nc2ccccc2c1=O	33.1	n	n	n	36.5
CCCCCCCCCCC(C)=O	n	x	x	x	n
O/N=C/c1ccc(OCc2ccccc2)c(Br)c1	66	n	n	n	40
CN(c1ccccc1)S(=O)(=O)c1ccc(C(=O)Nc2ncccc2O)cc1	x	x	6.57µM	9.28µM	x
FC(F)Sc1ccc(-n2cc(-c3ccc(Cl)cc3)[n+]3c2CCC3)cc1	n	n	0.74µM	u	n
